Screening data from PubChem BioAssay.
In the library only some 1.4% were active in any assay of this set; here they are far more common.
uPA generation = qHTS for Inhibitors of Cell Surface uPA Generation; cell surface uPA generation assay, qHTS; hit rate 0.31% among 330,000; AID 540303, 2011; Potency, µM (doses to about 38.3 µM), for inactives: at the top dose activity change, negative = inhibition, actives largely listed as inhibitors; active = well fitted inhibition curve with a large enough effect; inconclusive = small, poorly fitted or top-dose-only effect; inactive = no such curve, though single readings can be large or run the other way; tested in mouse RAW 264.7 cells; also: potency is read from the fitted curve at half-maximal effect; % is scaled to controls: 0 for no effect and ±100 for the full control effect; nearly all actives have a fitted effect of over 55% in size
p53 reactivator = qHTS assay for re-activators of p53 using a Luc reporter | H1299 p53-A138V BP100-luciferase reporter, luminescence, 24 h | Potency, µM (series often up to 92.2 µM), inactives show at the top dose activity change, positive = activation, most hits filed as activators | hit rate 0.063% among 320,000 | AID 504706, 2011; also: potency is read from the fitted curve at half-maximal effect; % of control where 0% means no effect; nearly all actives have a fitted effect of over 45% in size
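H1299 (p53-null), stable ts p53-A138V + BP100-Luc; 1000 cells/well, Opti-MEM/10% FBS; cpd 4 pt, 1:5; 24 h, 37 deg C, 5% CO2; detection reagent 10 min RT; luminescence.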
IL2 activator = qHTS of IL-2 Activators | IL-2 activation reporter assay, cell-based qHTS; stimulated with anti-CD3/CD4/CD28 beads; in transgenic mouse T cells | activation, % (series mostly up to about 46 µM) | hit rate 0.065% among 360,000 | AID 652025, 2013; in the data active = activation above about 50%; inconclusive = mostly about 30% to 49%; also: 0% is about no effect
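Unstimulated transgenic mouse T cells; 60-min compound exposure; bead-based TCR/CD4/CD28 stimulation; 18 h culture, 37 degrees C; dual fluorescence (EGFP, DsRed) plate cytometry.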
BRCA1 expr up = qHTS Assay to Identify Small Molecule Activators of BRCA1 Expression; MCF7-BRCA1-FFLuc reporter, luminescence, 48 h; response scale: scaled: vehicle 0%, 10 µM genistein 100%; Potency, µM (titrated, usually from 46.1 µM), for the others: at the top dose activation, most hits filed as activators; hit rate 1.1% among 380,000; AID 624202, 2012; also: potency is read from the fitted curve at half-maximal effect; nearly all actives have a fitted effect of over 80% in size
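Reporter cells (MCF7, BRCA1 promoter-firefly luciferase) received library compounds across a concentration series for 48 h. End-point luminescence was measured and concentration-effect curves derived after normalization.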
TCR act = Activators of T cell receptors: qHTS campaign. 330,000 tested, under 10 active. primary human leukocytes, anti-CD3, IL-2 HTRF, 48 h. Potency, µM (top dose mostly 9.22 µM), inactives show top-dose activation of IL-2 secretion, hits mostly activators; also: % of control where 0% means no effect
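IL-2 release read by HTRF sandwich (Eu cryptate donor, d2 acceptor, 665 nm emission) after 48 hr exposure of primary human leukocytes to compound together with anti-CD3 beads in the absence of co-stimulatory signals.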
Starred values were filed as active, the others as inactive; ? = inconclusive; . = no result given; [ ] = remark or other dose. Unless noted, calls follow the shape of the dose curve; as a rule, active = well fitted curve in the direction sought with a large enough effect; inconclusive = small, poorly fitted or top-dose-only effect, or another doubt; inactive = no such curve, though single readings can be large; an effect the other way counts as inactive or inconclusive.

SMILES	uPA generation	p53 reactivator	IL2 activator	BRCA1 expr up	TCR act
CN1CCN(/N=C/c2ccc(N(c3ccccc3)c3ccccc3)cc2)CC1	3%	-4%	5	-84%	2%
Cc1ccc2c(c1)NC(=O)CC(c1ccccc1)=N2	-4%	?	0	10µM*	-6%[46.1 µM]
Cc1cc(C)c(C(=O)CSc2nnc(N)s2)cc1C	6%	15%	1	56%	0%
CCCN(C(=O)c1noc2c1COc1ccc(C)cc1-2)c1ccc(Cl)c(Cl)c1	.	.	.	0%	.
CC(C)SCCCCOc1ccc2ccccc2c1	.	?	0	8.9µM*	-3%
CCC(C)(C)c1ccc(OCCCC[n+]2ccccc2)c(C(C)(C)CC)c1	11µM*	-9%	-1	-63%	-1%
CCOc1ccc(N(CC(=O)Nc2ccccc2Cl)S(C)(=O)=O)cc1	10µM*	.	-1	-1%	.
Cc1nc(C(=O)Nc2ccccc2)sc1C(=O)Nc1ccccc1	6%	?	0	2.8µM*	-5%
Fc1ccc2nc(N3CCOCC3)sc2c1	-3%	8%	-3	11µM*	0%
CCOc1ccc(C(=O)NCCc2csc(-c3cccnc3)n2)cc1	.	.	.	30%	.
Cc1noc(C)c1COc1ccc(C(=O)NNC(=O)c2ccccc2)cc1	-13%	0%	-2	-67%	3%
CCC(CO)Nc1ccn2nc(-c3cc(OC)c(OC)c(OC)c3)cc2n1 (centres undefined)	.	.	0	-24%	.
COC(=O)c1cc(-c2ccc(Br)cc2)on1	-3%	0%	-1	-6%	-2%
N#CCCN1CCN(C(=S)c2ccc(-c3cccc(Cl)c3)o2)CC1	-7%	4%	1	10µM*	6%
COc1ccc2c(c1)c(C(=O)N/N=C/c1ccc(Br)cc1)c(C)n2C	11µM*	0%	0	-42%	-1%
Cc1cc(C(=O)CSc2ncccn2)c(C)n1Cc1ccco1	-5%	-2%	-1	?	2%
Clc1ccc(-c2cc(CSc3ccccc3)on2)cc1	-1%	?	-2	3.5µM*	-6%
C/C(=N/Nc1nc(-c2ccccc2)cc(-c2ccccc2)n1)c1ccc(N)cc1	.	32µM*	.	.	3%[46.1 µM]
CCOc1ccccc1NC(=O)Cn1c(=O)n(CCCCC(=O)NCCCOC)c(=O)c2ccccc21	.	.	.	7%	.
CS/C(N)=N/N=C/c1ccc([N+](=O)[O-])cc1	-3%	18%	-2	11µM*	1%
CCN1C(=O)/C(=C/C=C2/CCCN2C)OC1=S	1%	13%	-2	7.1µM*	3%
CC(=O)NC(=S)Nc1sc2c(c1C(N)=O)CCC(C)C2 (centres undefined)	1%	12%	1	4.5µM*	3%
Cc1cc(C)nc(NC(=O)/C=C/c2ccccc2Cl)c1	-2%	?	2	3.2µM*	3%[46.1 µM]
Cc1ccc(C(=O)c2c(C)oc3c2C(=O)C(=O)c2ccccc2-3)cc1	-17%	-11%	-1	-72%	2%
Cc1ccc(C)c(OCCn2nnc3ccccc32)c1	-10%	.	1	99%	.
SMILES	uPA generation	p53 reactivator	IL2 activator	BRCA1 expr up	TCR act
CCc1ccc(Nc2ncnc3nc[nH]c23)cc1	-4%	7%	-1	?	-3%
COc1ccccc1CNC(=O)C1CCN(C2=NS(=O)(=O)C(c3ccc(C)c(C)c3)=C2C)CC1	.	.	.	-54%	.
CCc1cccc2sc(N3CCN(C(=O)c4ccc([N+](=O)[O-])o4)CC3)nc12	7.9µM*	-4%	-3	-82%	7%
Cc1ccc(C(=O)NCC(=O)NC23CC4CC(CC(C4)C2)C3)cc1	-10%	11%	0	6.3µM*	2%
Cc1ccc2c(c1)COc1c3ccc(C(=O)N[C@@H](CO)C(C)C)cc3nn1-2	?	7%	0	6.3µM*	3%
CC(C)Oc1ccc(CNS(=O)(=O)c2ccc3c(c2)C(C)(C)C(=O)N3C)cc1	.	.	.	17%	.
CN1CCN(C(=S)c2ccc(-c3cccc([N+](=O)[O-])c3)o2)CC1	?	?	5	?	19%
Cc1cc(C(=O)CSc2nc(N)cc(N)n2)c(C)n1C1CC1	4%	-3%	4	-18%	0%
COc1ccc(NC(=O)c2cc(Cl)ccc2Cl)c([N+](=O)[O-])c1	2%	-10%	-2	-21%	-2%[46.1 µM]
O=C(Nc1cccc2cccnc12)c1ccc(Br)cc1	.	.	.	-16%	.
COCCn1c(SCC(=O)c2c(C)[nH]c3ccccc23)nc2cc(C(=O)NC(C)C)ccc2c1=O	.	.	.	-1%	.
NS(=O)(=O)c1ccc(CNc2ccc3ccccc3n2)cc1	-2%	20%	-2	8.9µM*	-11%
Cc1ccc(N2CC(C)Cn3c2nc2c3c(=O)n(CC(=O)O)c(=O)n2C)cc1 (centres undefined)	.	.	.	5%	.
Cc1cc(C(=O)CSc2nnnn2C)c(C)n1Cc1ccco1	0%	14%	-4	4.5µM*	-4%
CCCCn1c(C(C)NC(=O)c2ccccc2)nc2ccccc21 (centres undefined)	.	.	.	-3%	.
NCCCN(Cc1ccccc1)c1ccc(Br)cn1	.	.	.	2%	.
Cc1ccccc1OCC(=O)NCC(=O)OCC(=O)c1ccc(F)cc1	.	.	.	-8%	.
Cn1c(C(=O)NC2CCCCC2)cc2c(=O)n3ccccc3nc21	-2%	?	0	-2%	-21%
CC(C)C(=O)OCc1cc(=O)n2nc(C3CC3)sc2n1	.	.	.	11%	.
CCC(CC)c1nn2c(=O)cc(COc3ccc(NC(=O)c4cccc(C)c4)cc3)nc2s1	.	.	.	0%	.
c1ccc(-c2ccc3ccccc3n2)cc1	-21%	.	1	11µM*	2%
Fc1ccc(-c2cn3ccccc3n2)cc1	10µM*	-1%	0	?	-3%
COc1ccc(CNc2nc3ccccc3n2C)c(O)c1	1%	23%	0	1.6µM*	1%
C[n+]1ccnc2cc(Cl)ccc21	.	.	.	-79%	.
O=C(CSC1=NCCS1)Nc1nc2ccccc2s1	-26%	?	-3	8.9µM*	-5%[46.1 µM]
COc1cccc(C2=NN(C(C)=O)C(c3cn(-c4ccccc4)nc3-c3cccs3)C2)c1 (centres undefined)	.	.	.	2%	.
O=C(c1ccc2nc(N3CCOCC3)sc2c1)N1CCCC1	4%	11%	-2	0%	-5%
CCOc1ccccc1NC(=O)CN1C(=O)CC(c2ccco2)Sc2ccccc21 (centres undefined)	.	.	.	-64%	.
CCOc1ccccc1NC(=O)N(C)CCc1c(C)nn(CC)c1C	.	.	.	0%	.
CCCC(=O)Nc1ccc2c(c1)c1ccccc1n2CC	-10%	1%	-1	-62%	2%[46.1 µM]
